High-throughput results deposited in PubChem BioAssay by National Center for Advancing Translational Sciences (NCATS).
HCV inh = qHTS Assay for Inhibitors of Hepatitis C Virus (HCV). 340,000 compounds, 3.4% hits. Huh7.5.1 HCVcc-Cre infection, luciferase reporter, 44 h. Potency, µM (doses to about 41.8 µM), usual class: inhibitors; active means well fitted inhibition curve with a large enough effect; inconclusive means small, poorly fitted or top-dose-only effect, or another doubt; inactive means no such curve, though single readings can be large or run the other way
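Antiviral activity was scored by luciferase reporter output from cells infected with HCVcc-Cre (~0.5 moi) in presence of compound, 44 h infection period, cells seeded 1,000/well 4 h prior.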
SARS PLP yeast = qHTS of Yeast-based Assay for SARS-CoV PLP | 330,000 compounds, 0.19% hits | S. cerevisiae expressing SARS-CoV PLpro, growth rescue | Potency, µM (titrated, usually from 32.9 µM), actives largely listed as activators | AID 485353, 2010; calls by dose curve; further: nearly all actives have a fitted effect of over 55% in size
HCMV antiviral = qHTS Assay for inhibitors of the human cytomegalovirus (HCMV); HFF cells, HCMV-luciferase reporter, 72 h; active compounds read low; activity change, negative = inhibition, % at 57.5 µM; 410,000 compounds, 4.5% hits; in the data active means activity change below about -60%; inconclusive means no clear call, values can overlap the other calls; inactive means above about -39%
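Inhibition of viral replication was scored as loss of reporter luminescence in HFFs infected with HCMV-luciferase (MOI 1 PFU/cell) for 72 h; compounds tested at 2 doses, normalized to buffer and Salinomycin controls.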
Marburg entry inh = qHTS for inhibitors of binding or entry into cells for Marburg Virus. 300,000 compounds, 1.8% hits. Potency, µM (top dose mostly 37.8 µM), actives largely listed as inhibitors. Marburg virus pseudotyped entry inhibition, cell reporter. AID 540276, 2011; calls by dose curve; tested in HEK293 cells
FMDV antiviral = High Throughput Screening for Foot and Mouth Disease Virus Antivirals | FMDV antiviral cell-based qHTS | Potency, µM (top dose mostly 57.9 µM), actives largely listed as inhibitors | 410,000 compounds, 1.2% hits | AID 1159524, 2015; calls by dose curve; tested in HEK293T cells; further: read-out not given here; nearly all actives have a fitted effect of over 45% in size
LASV entry inh = qHTS for Inhibitors of binding or entry into cells for Lassa Virus; Lassa virus pseudotype entry inhibition, cell reporter; Potency, µM (doses to about 37.9 µM), most hits filed as inhibitors; 300,000 compounds, 1.2% hits; calls by dose curve; tested in HEK293 cells; further: nearly all actives have a fitted effect of over 50% in size
Hits are given with their value; – = inactive; ? = inconclusive; · = no result shown; ! = not confirmed by another sample; [ ] = another dose, or the depositor's remark. Hits are enriched below; roughly 8% of the tested compounds scored in any of these assays.

SMILES | HCV inh | SARS PLP yeast | HCMV antiviral | Marburg entry inh | FMDV antiviral | LASV entry inh
CC1CCc2nc3ccccc3c(C(=O)OCC(=O)NC3CCS(=O)(=O)C3)c2C1 (stereo not given) | 10µM | – | – | – | – | –
Cc1nn(Cc2ccc(C(=O)NN)cc2)c(C)c1Cl | – | – | – | ? | – | –
Cc1ccc(NC(=S)N=Nc2c(O)n(C)c3ccc(S(=O)(=O)N4CCOCC4)cc23)cc1 | ? | – | -77 | – | – | ?
Cc1cc(C)cc(NC(=O)Cn2c(=O)n(C(C)C)c(=O)c3oc4ccccc4c32)c1 | · | · | – | · | – | –
Cc1occc1-c1nc(-c2ccncc2)no1 | – | – | – | – | – | –
COc1ccc(-c2sc3ccccc3c2C#CCO)cc1 | 28.2µM | – | ? | · | – | ·
Cc1nn(-c2ccccc2)c(C)c1C(=O)OCC(=O)c1c(N)n(CC(C)C)c(=O)n(C)c1=O | 5.6µM | – | -79 | ? | 32µM | 6.5µM
COc1ccc(N2CCN(Cc3cccn3-c3nnc(N4CCN(C5CCCCC5)CC4)s3)CC2)cc1 | · | · | – | · | – | ?
CCN1C(=O)c2ccccc2S(=O)(=O)c2ccc(C(=O)NCc3ccccc3)cc21 | · | · | ? | ? | – | –
Cc1cc(OCC(=O)Nc2ccc(N3CCCC3)cc2)cc(C)c1Cl | ? | – | – | – | – | –
C[C@@H]1O[C@@H](O[C@H]2C[C@@H](O)[C@]3(CO)[C@@H]4C(CC[C@]3(O)C2)[C@@]2(O)CC[C@H]([C@@H]3COC(=O)C3)[C@@]2(C)C[C@H]4O)[C@H](O)[C@H](O)[C@H]1O (stereo not given in full) | · | · | · | 0.82µM | · | 2.3µM
O=C(NCC1CCCO1)c1cccc(Oc2ccc([N+](=O)[O-])cc2)c1 (stereo not given) | ? | ? | -88 | – | ? | –
COC(=O)c1ccc(OCC(O)CN2C(=O)c3ccccc3S2(=O)=O)cc1 (stereo not given) | 5.01µM | – | – | – | – | ?
N#CCCN(Cc1ccccc1)C(C(=O)NC1CCCCC1)c1cc2ccccc2o1 (stereo not given) | · | · | -60.2 | · | – | ·
Cc1ccc(-c2noc(-c3cccnc3N(C)Cc3ccc(Cl)cc3)n2)cc1 | · | · | – | – | – | –
COc1cc(CN2CC(=O)N(c3cccc(Cl)c3C)C2=S)cc(OC)c1OC | – | – | -63.1 | · | ? | ·
CCOC(=O)C1CCN(CC(=O)Nc2c(C(=O)OC)[nH]c3cccc(Cl)c23)CC1 | – | – | – | – | – | –
O=C(O)[C@@H]1C[C@H](CP(=O)(O)O)CCN1 | · | · | · | · | – | ·
CCC1CN(CC(=O)NCc2ccc3c(c2)OCO3)Cc2ccc(Cl)cc2O1 (stereo not given) | · | · | · | · | – | ·
Cc1cccc(N(Cc2ccccc2)C(=O)c2ccc(F)c(S(=O)(=O)N3CCOCC3)c2)c1 | ? | – | – | 11µM | – | –
N#C/C(=C\C=C\c1ccccc1)c1nc(-c2ccc(Cl)cc2)cs1 | – | – | -60.2 | · | – | ·
CN1CCc2cccc3c2C1Cc1ccc(O)c(O)c1-3 (stereo not given) | – | – | – | 16µM! | – | –
O=[N+]([O-])c1cc(-c2nnc(Nc3ccccc3)c3ccccc23)ccc1N1CCOCC1 | 12.6µM | – | -73.8 | – | – | ·
Cc1c(C(=O)Nc2nc(-c3ccc(F)cc3)ns2)oc2ccc(Cl)cc12 | · | · | – | – | – | –
Cc1ccc(NC(=O)C2(C)Cc3ccccc3C(=O)O2)cc1 (stereo not given) | – | – | -60 | · | – | ·
SMILES | HCV inh | SARS PLP yeast | HCMV antiviral | Marburg entry inh | FMDV antiviral | LASV entry inh
O=C(NCc1ccco1)c1nc2c(nnn2Cc2ccccc2Cl)c(=O)[nH]1 | ? | – | -98 | ? | · | 13µM
O=C(NCCC1=CCCCC1)C1CCN(C(=O)N2CCOc3ccccc32)CC1 | · | · | – | · | – | –
CC1(c2ccccc2)NC(=O)N(CC(=O)Nc2ccc(C(N)=O)cc2)C1=O (stereo not given) | – | – | -62.2 | – | – | –
COc1cccc(/C=C/C(=O)OCC(=O)c2ccc3c(c2)NC(=O)CO3)c1OC | – | – | – | – | ? | –
Cc1ccc(CNCc2c(C(=O)O)n(Cc3ccccc3C)c3cc(C)ccc23)cc1 | · | · | – | · | ? | –
CC(=O)c1cccc(NC(=O)C2Cc3c(-c4ccccc4Oc4ccccc4)ccnc3O2)c1 (stereo not given) | · | · | -66 | · | ? | ·
Cc1c2c(=O)n(-c3nc4ccccc4s3)nc-2cc(O)n1Cc1ccccc1 | – | – | · | · | 7.08µM | ·
O=C(Nc1ccc(Cl)cc1)c1cccc(N2C(=O)C3C4CCC(C4)C3C2=O)c1 (stereo not given) | ? | – | ? | ? | 32µM | ?
COc1cccc(CSc2nc3n(n2)C(c2cccc(F)c2)C(C(=O)Nc2ccccc2C)=C(C)N3)c1 (stereo not given) | · | · | – | · | – | –
CCOC(=O)OC[C@H]1O[C@H](C#Cc2ccc(C)cc2C)C=C[C@@H]1OC(=O)OCC | · | · | · | – | · | ·
COC(=O)[C@](O)(c1c[nH]c2ccccc12)C(F)(F)F | · | · | · | – | · | ·
Cn1cnc2cnc(Nc3ccc(F)c(Cl)c3)cc21 | · | · | – | · | · | ·
CC(C)(C)c1cnnn1-c1cccc([N+](=O)[O-])c1 | – | – | -66 | – | – | –
Cc1c([C@@H](Nc2ccccn2)c2ccccc2)c(=O)n(-c2ccccc2)n1C | · | · | · | – | · | ·
CCOC(=O)c1c(C)[nH]c(C(=O)N2CCc3cc(OC)c(OC)cc3C2)c1C | 11.2µM | – | – | – | ? | ?
O=C(N/N=C/c1ccccn1)c1cc(-c2ccc(Cl)s2)[nH]n1 | – | – | – | – | – | –
COc1cccc(CN(C)C(=O)CNC(=O)c2ccc(-c3ccccc3)cc2)c1OC | 3.2µM | – | -71 | ? | ? | ?
COc1ccc(-c2cc(C(F)(F)F)nc(SCCC(=O)Nc3ccc(O)cc3)n2)cc1 | · | · | ? | – | – | –
COc1ccc(Cl)cc1NC(=O)COC(=O)CC(C)(C)CC1=NS(=O)(=O)c2ccccc2N1 | · | · | – | · | ? | ?
Cc1ccc(NC(=O)c2ccc(OCC3CCCO3)cc2)cc1 (stereo not given) | – | – | – | ? | – | ?
COc1cc(NC(=O)c2ccccc2-n2cnnn2)cc(OC)c1 | – | – | – | ? | – | –
O=c1c(-c2ccc(Cl)cc2)c(C(F)(F)F)oc2c(CN3CCCCC3)c(O)ccc12 | · | · | – | – | – | –
COc1ccc(CNCc2c(C(=O)O)n(Cc3ccc(F)cc3)c3cc(C)ccc23)cc1OC | · | · | -68 | · | – | ?
C=C1CC2(CC(c3ccccc3)OC(c3ccccc3)C2)OC1=O (stereo not given) | ? | · | – | ? | 22µM | ?
C=CCc1cccc(/C=N/NC(=O)c2ccc3nc[nH]c3c2)c1O | ? | ? | -101 | · | – | ·
COc1ccc(O)c(/C=N/Nc2nc(Nc3ccccc3)nc(-n3nc(C)cc3C)n2)c1 | ? | – | -77 | ? | – | 13µM
N#Cc1nc(COc2ccc(Cl)cc2)oc1NCc1ccc2c(c1)OCO2 | 10µM | – | – | – | – | –
